From PubChem BioAssay
SUMO Mot1 rescue: SUMOylation pathway inhibition by Mot1-301 growth rescue | AID 2716 | growth rescue, % at 18.8 µM | S. cerevisiae Mot1-301 growth rescue, ATP luminescence, 38.5C; percent above DMSO median, 100 means doubled | actives 1% (n = 320,000);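 active = every valid replicate shows activation above 250% relative to neutral control wells; inactive = the rest, any valid replicate at or below 250%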;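 note: OY570 slx delta 5 strain wells were the positive control but not used for scaling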
CHT block: inhibits the human high affinity choline transporter | Q9GZV3 | CHT-expressing cells, membrane potential dye, choline response; active compounds read low | B-score at 10 µM | actives 0.86% (n = 310,000) | AID 488975;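 active = B-score over 3 SD under the library average, and starting fluorescence ratio not unusually high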;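 note: choline stimulus applied at its EC90 after an EC20 pre-addition; B-score computed on integrated fluorescence ratio after choline addition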
Target sequence (Q9GZV3 whole entry, looked up): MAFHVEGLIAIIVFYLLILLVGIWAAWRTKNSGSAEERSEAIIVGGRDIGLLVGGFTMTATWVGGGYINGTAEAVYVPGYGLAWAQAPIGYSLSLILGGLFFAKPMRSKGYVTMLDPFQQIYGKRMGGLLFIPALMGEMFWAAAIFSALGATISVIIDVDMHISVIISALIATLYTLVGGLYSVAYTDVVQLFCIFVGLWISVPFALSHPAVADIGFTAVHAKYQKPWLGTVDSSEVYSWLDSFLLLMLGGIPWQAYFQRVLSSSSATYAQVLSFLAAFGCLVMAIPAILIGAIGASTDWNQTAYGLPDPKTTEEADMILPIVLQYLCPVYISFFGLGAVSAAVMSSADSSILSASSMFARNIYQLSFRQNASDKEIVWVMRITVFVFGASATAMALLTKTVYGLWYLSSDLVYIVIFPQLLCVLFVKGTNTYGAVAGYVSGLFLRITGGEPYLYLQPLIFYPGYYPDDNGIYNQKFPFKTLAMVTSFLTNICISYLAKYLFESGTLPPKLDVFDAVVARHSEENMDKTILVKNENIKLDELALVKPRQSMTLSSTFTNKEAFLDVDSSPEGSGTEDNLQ
MEKK2 WT-MEK5: raises or lowers MEK5 binding to wildtype human MEKK2 PB1 domain | Q9Y2U5 | bead flow cytometry, Alexa488-MEK5 binding to MEKK2 WT; actives lie on both sides | binding response (% of control), % at 10 µM | actives 1.1% (n = 290,000); in the data active = binding response below about 67% or above about 130%
CHT allo act: allosterically activates the human high affinity choline transporter | Q9GZV3 | CHT-expressing cells, membrane potential dye, choline EC20; active compounds read high; LV-AA mutant CHT in HEK293 cells | B-score at 10 µM | actives 0.49% (n = 310,000);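 active = initial fluorescence not abnormally high and integrated response B-score, plate-corrected, over 3 SD above library mean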
MEKK3 PB1 HTS: MEKK3-MEK5 PB1 interaction, increase or decrease; Q99759; bead-based flow cytometry, Alexa488-MEK5 binding to MEKK3; actives lie on both sides; 0 = blocked by unlabeled MEK5, 100 = vehicle; binding response (% of control), % at 10 µM; actives 1.4% (n = 290,000); AID 1529;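 active = binding response more than 3 SD above or below the average of its plate-row segment, actives on both sides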;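 note: Alexa488 bead fluorescence after subtracting the streptavidin-only scavenger bead signal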
MEKK2mut PB1 HTS: signal of MEK5 binding to mutant human MEKK2 PB1 domain. bead flow cytometry, Alexa488-MEK5 binding to MEKK2 mutant. percent response, % at 10 µM. actives 0.35% (n = 290,000). AID 1530; in the data active = percent response above about 24%, passing the limit was not always enough
MEKK2wt confirm: raises or lowers MEK5 binding to wildtype human MEKK2, retest. binding response (% of control), % at 10 µM. actives 2.4% (n = 5,900). bead flow cytometry, Alexa488-MEK5 binding to MEKK2 WT; actives lie on both sides. AID 1892. shares compounds with MEKK3 PB1 HTS; in the data active = binding response below about 16% or above about 210%; inactive = in between
MEKK2mut confirm: signal of MEK5 binding to mutant human MEKK2, retest; actives 2% (n = 5,900); percent response, % at 10 µM; shares compounds with MEKK3 PB1 HTS; bead flow cytometry, Alexa488-MEK5 binding to MEKK2 mutant; in the data active = percent response mostly above about 71%, no sharp cut-off; inactive = mostly below about 38%;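 note: higher means compound restores mutant binding toward wildtype level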
MEKK3-MEK5 inh: MEKK3-MEK5 PB1 inhibition, single concentration confirmation; shares compounds with MEKK3 PB1 HTS; bead flow cytometry, Alexa488-MEK5 binding to MEKK3; active compounds read low; binding response (% of control), % at 10 µM; actives 1.8% (n = 5,900); AID 1894;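 active = binding response below 72% of control, or above a set upper limit, though filed actives all read lower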;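 note: 100% = DMSO only wells and 0% = binding blocked by excess unlabeled MEK5; lower values mean stronger disruption of MEK5 binding to MEKK3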
Starred values were filed as active, the others as inactive; i = inactive; · = not tested or not shown; [ ] = remark or other dose. A selection: hits, their analogues and other compounds. The true share with any hit is near 4.1%.

SMILES	SUMO Mot1 rescue	CHT block	MEKK2 WT-MEK5	CHT allo act	MEKK3 PB1 HTS	MEKK2mut PB1 HTS	MEKK2wt confirm	MEKK2mut confirm	MEKK3-MEK5 inh
N#C/C(=C/c1ccc(C(=O)O)cc1)C(=O)Nc1ccccc1	-8.4	i	104.0	i	100.0	2.0	·	·	·
CC(=O)N1CCN2C(=O)C1CCCC(=O)c1cc(C)ccc12 (stereo not drawn)	-28.4	i	64.0	i	48.0*[inhibitor]	5.0	103.0	0.0	99.0
CCN1CCS/C1=C\C=C\C1=[N+](CC)CCS1	·	·	100.0	·	101.0	7.0	·	·	·
COC(=O)c1nnn(-c2ccsc2C(=O)OC)c1C(=O)OC	48.4	i	123.0	i	145.0*	5.0	101.0	-5.0	100.0
O=C(OCc1nc2ccccc2s1)c1ccc(Br)o1	8.1	i	134.0	i	144.0*	6.0	104.0	-1.0	101.0
Clc1ccc(C(c2nnnn2CCc2ccccc2)N2CCSCC2)cc1 (stereo not drawn)	·	i	102.0	i	102.0	2.0	·	·	·
C/C(=N\Nc1nc2ccccc2s1)c1ccc(Br)s1	24.7	i	138.0*	i	111.0	26.0	119.0	15.0	106.0
CC(=O)N1CCN(C(=O)CCC(=O)O)CC1	6.5	i	7.0*[inhibitor]	i	19.0*[inhibitor]	-6.0	105.0	8.0	107.0
CC(C)COCC1CC2(CC(C)C(=O)CC2=O)C(=O)O1 (stereo not drawn)	-8.2	i	125.0	i	123.0*	17.0	89.0	-10.0	85.0
c1ccc2c(c1)Cn1nc(Cc3nc4c(s3)CCCC4)nc1-2	9.9	i	103.0	i	104.0	1.0	·	·	·
CN(C)CCCN(C(=O)c1ccc(S(=O)(=O)N2CCCC2)cc1)c1nc2ccc(Br)cc2s1	-17.3	i	181.0*	i	104.0	30.0*	234.0*	112.0*	127.0
COC(=O)c1c(-c2ccc(OC)cc2)sc2ccccc12	4.9	·	·	·	·	·	·	·	·
COCC(=O)Nc1cc(C(=O)Nc2ccccc2C)ccc1Cl	8.4	i	83.0	i	82.0*[inhibitor]	-12.0	94.0	-9.0	98.0
O=C(N/N=C\C=C\c1ccco1)c1cc(-c2ccc3ccccc3c2)n[nH]1	593.7*	i	100.0	i	132.0*	0.0	90.0	-9.0	99.0
Cc1cc(C(=O)OC(C(=O)Nc2ccc(C)c(Cl)c2)c2ccccc2)c(C)o1 (stereo not drawn)	-17.5	i	147.0*	i	105.0	13.0	127.0	10.0	103.0
NC(=O)c1ccc(NC(=O)COC(=O)C2(c3ccccc3F)CCCC2)cc1	-4.0	i	88.0	i	73.0*[inhibitor]	-2.0	100.0	1.0	103.0
CCN(CC)C(=O)CNC(=S)N(CCCN1CCOCC1)Cc1cccs1	3.1	i	95.0	i	101.0	1.0	·	·	·
O=C1Nc2ccc(Br)cc2C1=Nc1ccc(-c2nnc3n2CCCCC3)cc1	-3.0	i	·	i	·	·	·	·	·
COc1cccc(OC)c1NC(=O)Cc1nn(C)c(=O)c2ccccc12	-29.6	i	123.0	i	125.0*	8.0	98.0	1.0	98.0
COc1ccc(CC(=O)NC(C)c2nnc(SCC(=O)Nc3cc(C)ccc3OC)n2C)cc1 (stereo not drawn)	189.6	i	102.0	i	104.0	6.0	·	·	·
O=C(O)C1=C[C@H](c2ccc3c(c2)OCO3)C[C@H](OCCCCO)O1	-1.4	i	97.0	i	92.0	-3.0	·	·	·
COc1ccc(CCNc2cc(-c3ccccc3)nc3ncnn23)cc1	-20.6	i	·	i	·	·	·	·	·
O=C(N/N=C/c1ccc([N+](=O)[O-])o1)C1CC1	·	i	·	i	·	·	·	·	·
Cc1ccc(NC(=O)CCc2c(C)nn(-c3ccc(N4CCCCC4)nn3)c2C)cc1	-4.1	i	98.0	i	94.0	1.0	·	·	·
CCN(CC)C(=O)c1c([N+](=O)[O-])c(C(C)(C)C)nn1C	-6.9	i	111.0	i	140.0*	1.0	104.0	1.0	106.0
SMILES	SUMO Mot1 rescue	CHT block	MEKK2 WT-MEK5	CHT allo act	MEKK3 PB1 HTS	MEKK2mut PB1 HTS	MEKK2wt confirm	MEKK2mut confirm	MEKK3-MEK5 inh
O=C(COC(=O)c1cncc(Br)c1)NCc1ccc(F)cc1	7.0	i	98.0	i	104.0	2.0	·	·	·
COc1ccc(Cn2c(SCc3cc(C)ccc3C)nc3cc(OC)c(OC)cc3c2=N)cc1	·	i	174.0*	i	107.0	38.0	205.0	57.0	101.0
O=S(=O)(c1ccc(Cl)s1)N1CCN(CCc2ccccc2)CC1	-21.1	i	93.0	i	99.0	-5.0	·	·	·
Cc1cccc(C)c1NC(=O)CSc1ncnc2nc[nH]c12	381.3	i	97.0	i	90.0	-1.0	·	·	·
O=C(O)C(Cc1cc(Cl)ccc1Cl)Sc1nc2ccccc2[nH]1 (stereo not drawn)	-10.0	i	129.0	i	135.0*	25.0	98.0	-13.0	96.0
Cc1cc(NC(=O)COC(=O)CCNS(=O)(=O)c2ccccc2)n(-c2ccccc2)n1	-6.8	i	·	i	·	·	·	·	·
Cc1nn2c(N3CCN(C)CC3)cc(C(C)(C)C)nc2c1-c1ccccc1	50.4	i	144.0*	i	106.0	23.0	150.0	31.0	106.0
CS(=O)(=O)c1cnc(-c2cccnc2)nc1N	-5.4	i	102.0	i	104.0	2.0	·	·	·
Cc1ccc(S(=O)(=O)N2[C@@H](c3cccc(Cl)c3)C(C(=O)O)=CC[C@H]2c2ccc(Cl)cc2)cc1	1.4	i	·	i	·	·	·	·	·
CC(Nc1cccnc1)=C(C#N)C#N	33.8	i	93.0	i	98.0	-8.0	·	·	·
CC(=O)Nc1ccc(S(=O)(=O)NC2CC3CCC2C3)cc1 (stereo not drawn)	5.9	i	111.0	i	112.0	2.0	·	·	·
COc1ccc(N2CCN(C(c3ccccc3OC)c3nnnn3C3CCCC3)CC2)cc1 (stereo not drawn)	·	·	100.0	·	103.0	7.0	·	·	·
O=C(O)CCS(=O)(=O)Cc1ccccc1F	-4.0	i	2.0*[inhibitor]	i	2.0*[inhibitor]	-46.0	108.0	5.0	105.0
CC(OC(=O)C1CC2CCCC(C1)C2=O)C(=O)Nc1cccc([N+](=O)[O-])c1 (stereo not drawn)	-7.4	·	·	·	·	·	·	·	·
NC(=O)CCC(NC(=O)c1ccc(Cl)cc1)C(=O)O (stereo not drawn)	·	i	94.0	i	96.0	-6.0	·	·	·
COc1cc(NC(=O)COC(=O)c2ccc(C)c(S(=O)(=O)N3CCCCC3)c2)c(C)cc1[N+](=O)[O-]	220.9	i	108.0	i	146.0*	0.0	105.0	1.0	102.0
